SMILES strings stand for the structures. Among all 350,000 compounds or so, about 260 (0.074%) were called active. Roughly 8% stayed inconclusive and do not appear here. The list comes from a sample in which actives are over-represented; it also holds similar structures and randomly drawn compounds. A number with no mark means an inactive call. Calls follow the shape of the dose curve; as a rule, active = well fitted inhibition curve with a large enough effect; inconclusive = small, poorly fitted or top-dose-only effect; inactive = no such curve, though single readings can be large or run the other way.

The record followed here is PubChem BioAssay AID485281 (National Center for Advancing Translational Sciences (NCATS), 2010).
% is scaled to controls: 0 for no effect and ±100 for the full control effect; potency is read from the fitted curve at half-maximal effect.

Ferritin light chain (Equus caballus), sequence (P02791 2-175 limits assumed): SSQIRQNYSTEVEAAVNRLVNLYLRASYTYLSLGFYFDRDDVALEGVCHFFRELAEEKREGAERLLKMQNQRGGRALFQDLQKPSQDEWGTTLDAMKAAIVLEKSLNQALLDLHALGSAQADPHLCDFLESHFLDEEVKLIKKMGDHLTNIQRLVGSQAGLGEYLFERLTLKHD

For this assay, the target named is Ferritin light chain (Equus caballus) (UniProt P02791). The assay can be described thus: qHTS Assay for Identification of Novel General Anesthetics. Also: nearly all actives have a fitted effect of over 20% in size. The following applies: apoferritin/1-aminoanthracene competitive binding, fluorescence; series mostly up to 77.5 µM; activity change, negative = displacement: at the top concentration. An excerpt:
Source: NIH Chemical Genomics Center [NCGC]
Assay Submitter: Roderic Eckenhoff, University of Pennsylvania
Screening Center PI: Christopher P. Austin, NIH
Probe Development: NIH Chemical Genomics Center [NCGC]
Anesthetic development has remained a largely empirical process. There are growing concerns about the cognitive effects of known general anesthetics and acceleration of the onset of neurodegenerative disease. The compounds' toxicity and multiple specific binding targets in the mammalian brain [4] has made them less attractive as drug leads. In this assay, a GABAergic mimetic model system, apoferritin and a profluorescent 1-aminoanthracene ligand (1-AMA), was used to construct a competitive binding assay for identification of novel general anesthetics. The assay was validated for 1-AMA using other known anesthetics, such as isoflurane (CID:3763) and propofol (CID: 4943), [6].
[1] S.L. Bianchi, T. Tran, C. Liu, S. Lin, Y. Li, J.M. Keller, R.G. Eckenhoff, and M.F. Eckenhoff, Brain and behavior changes in 12-month-old Tg2576 and nontransgenic mice exposed to anesthetics. Neurobiol Aging 29 (2008) 1002-10.
[2] Z. Xie, Y. Dong, U. Maeda, R.D. Moir, W. Xia, D.J. Culley, G. Crosby, and R.E. Tanzi, The inhalation anesthetic isoflurane induces a vicious cycle of apoptosis and amyloid beta-protein accumulation. J Neurosci 27 (2007) 1247-54.
[3] P. Honegger, and J.M. Matthieu, Selective toxicity of the general anesthetic propofol for GABAergic neurons in rat brain cell cultures.
[4] M.F. Eckenhoff, K. Chan, and R.G. Eckenhoff, Multiple specific binding targets for inhaled anesthetics in the mammalian brain. J Pharmacol Exp Ther 300 (2002) 172-9.
[5] C.A. Butts, J. Xi, G. Brannigan, A.A. Saad, S.P. Venkatachalan, R.A. Pearce, M.L. Klein, R.G. Eckenhoff, and I.J. Dmochowski, Identification of a fluorescent general anesthetic, 1-aminoanthracene. Proc Natl Acad Sci U S A 106 (2009) 6501-6.
[6] W.A. Lea, J. Xi, A. Jadhav, L. Lu, C.P. Austin, A. Simeonov, and R.G. Eckenhoff, A high-throughput approach for identification of novel general anesthetics. PLoS One 4 (2009) e7150.
Three uL of reagents (free 1-AMA (50% saturated solution of 1-aminoanthracene
in PBS) in columns 3, 4 as negative control and 1-AMA/apoferritin mixture (10 uM horse-spleen apoferritin in 50% saturated 1-aminoanthracene in PBS) in columns 1, 2, 5-48) was dispensed into 1536-well Greiner black assay plates. Compounds (23 nL) were transferred via Kalypsys pintool equipped with 1,536-pin array (10 nL slotted pins, V&P Scientific, San Diego, CA). Titration of the positive control, propofol, were delivered via pin transfer from separate control plates to the 2nd column of each assay plate. The starting concentration of the control, dissolved in DMSO, was at 160 mM, followed by two-fold dilution points in duplicate, for a total of 16 concentrations. The plates were incubated for 10 min at room temperature, and then read on an EnVision HTS multilabel reader (Perkin-Elmer, Waltham, MA) (end point read, 3 min/plate) using Fura2 BFP excitation filter (380 nm, bandwidth 10 nm) and fluorescein emission filter (535 nm, bandwidth 25 nm) set. A LANCE/DELFIA dichroic mirror with a cutoff wavelength at 400 nm was used to maximize signal accuracy and strength. Vehicle-only plates, with DMSO being pin-transferred to the entire column 5-48 compound area, were inserted uniformly at the beginning and the end of each library in order to monitor for and record any shifts in the background. Activity was computed as the normalized fluorescence response relative to free 1-AMA and 1-AMA/apoferritin complex values. Concentration-effect relationships were derived by using curve fitting algorithms developed in-house (http://ncgc.nih.gov/pub/openhts/). A four parameter Hill equation was fitted to the concentration-response data by minimizing the residual error between the modeled and observed responses.
In the case of `CC(C)c1ccc(NC(=O)c2ccc(Cn3nc(N4CCN(c5ccccc5)CC4)ccc3=O)o2)cc1`, the “activity change, negative = displacement” value was -20.7%.
The same measure, in the same setting: as for `O=c1cc2nc(-c3ccccc3)nc(SCCOc3ccc(Cl)cc3)n2[nH]1`, the figure is -0.698%; as for `COc1ccccc1N1CCN(CCCNC(=O)c2cnn(-c3ccccc3Cl)c2C2CCN(C(=O)OC(C)(C)C)CC2)CC1`, -12.6%.
On the same count and under the same terms, as for `O=S(=O)(NCC(c1ccccc1)N1CCc2ccccc21)c1ccccc1` (centres undefined), the figure is 51.7%; as for `CCOc1cccc2c1N[C@@H](c1ccc(C(=O)O)cc1)[C@H]1CC=C[C@@H]21`, -3.52%.
As to `Nc1nonc1C(=O)NCCc1ccccc1`, the Potency is 17.8 µM (active).
Take `Cc1ccc(-c2nnc(SCC(=O)NCc3ccccc3)nc2-c2ccc(C)cc2)cc1`: the “activity change, negative = displacement” value was -7.43%.
As for `Cc1ccccc1CNC(=O)C(=O)NCC(c1cccs1)S(=O)(=O)c1cccs1` (centres undefined), the “activity change, negative = displacement” value was 46.9%.
On to `CCc1ccc(NC(=O)C2CCCN2S(=O)(=O)c2ccc3nc(-c4ccccc4)[nH]c3c2)cc1` (centres undefined), for which the “activity change, negative = displacement” value is 45.5%.
For `CNC(=O)c1ccc(-c2nc(CN3CCc4ccccc43)c(C)o2)cc1`, the “activity change, negative = displacement” value was -15.1%.
Regarding `CCOc1ccccc1C(=O)Nc1ccc2c(c1)N(C)C(=O)c1ccccc1S2`, the “activity change, negative = displacement” value was -13.2%.
On the same count and under the same terms, as for `Cc1ccc(-c2cc(N)n(Cc3cccc(Cl)c3)n2)cc1`, the figure is -0.129%.
On the same count and under the same terms, as for `Cc1cccc(C(=O)Nc2ccc(-c3nc4ccccc4s3)c(C)c2)c1`, the figure is -9.88%; as for `CCc1ccc(NC(=O)c2sc3nc4c(cc3c2N)CN(CC)CC4)cc1`, -8.24%; as for `CCOC(=O)CN1C(C(=O)c2ccccc2)=C(OC(=O)C(C)(C)C)c2ccccc2S1(=O)=O`, -5.44%.
As to `C=CC(=O)c1ccc2ccccc2c1`, the Potency is 17.8 µM (active).
On to `CCOc1ccc(NC(=O)c2c(NC(=O)Cc3ccccc3)sc3c2CCCCC3)cc1`, for which the “activity change, negative = displacement” value is -5.25%.
The same measure, in the same setting: as for `CCCCc1nn2c(=O)cc(COC(=O)c3ccc(NC(=O)c4ccccc4C)cc3)nc2s1`, the figure is -0.216%; as for `COc1ccc2[nH]c3c(c2c1)CCN(C(=O)CCC1CCCC1)C3c1ccc(F)cc1` (centres undefined), 9.86%.
In the case of `O=c1c(/C=N/O)coc2ccc(Cl)cc12`, the “activity change, negative = displacement” value was -1.41%.
Turning to `COc1cc(OC)c(OC)cc1/C=C/c1nc2ccccc2c(=O)n1-c1ccc(Br)c(C)c1`, the “activity change, negative = displacement” value was 7.26%.
On the same count and under the same terms, as for `Cc1cc(C)cc(-n2ccnc2SCC(=O)Nc2nc3ccccc3s2)c1`, the figure is 60.5%; as for `CCOc1cc(C2c3c(-c4ccc(Br)cc4)n[nH]c3C(=O)N2c2ccc(Cl)cc2)ccc1O` (centres undefined), -6.72%.
For the compound `CCOc1cc(-c2nnc(SCC(=O)NC3CCCCC3)nc2-c2ccc(OC)c(OCC)c2)ccc1OC`, the “activity change, negative = displacement” value was 3.53%.
Regarding `CCOC(=O)c1ccc(NC(=O)c2c(NCc3cccs3)sc3c2CCCC3)cc1`, the “activity change, negative = displacement” value was 7.21%.
As to `COc1ccc(C(=O)Nc2ccc(-n3nncc3-c3ccccc3)cc2)cc1OC`, the “activity change, negative = displacement” value is -2.67%.
With `c1cnc(NC2C3CC4CC(C3)CC2C4)nc1` (centres undefined), the Potency is 5.62 µM (active).
As to `COCCNS(=O)(=O)c1cc(-c2nn3c(C)nnc3c3ccccc23)ccc1C`, the “activity change, negative = displacement” value was -12.8%.
In the case of `Cc1ccc(-n2ncc3c(NCCCn4ccnc4)ncnc32)cc1Cl`, the “activity change, negative = displacement” value was -2.7%.
For `Cc1cc(=O)n(CC(=O)Nc2cccc([N+](=O)[O-])c2)c(-n2nc(C)cc2C)n1`, the “activity change, negative = displacement” value is -3.5%.
The same measure, in the same setting: to `CCOC(=O)c1cnc2c(C)cc(C)cc2c1Nc1ccc(N2CCOCC2)cc1` belongs -13.5%.
Consider `NC(=O)Nc1ccccc1C(=O)NCCc1ccccc1`, for which the “activity change, negative = displacement” value was 6.37%.
On the same count and under the same terms, to `COc1ccc(Nc2cc(C(=O)NCCCN(C)c3ccccc3)c3ccccc3n2)c(OC)c1` belongs 50%; to `O=C(NCc1ccc(F)cc1)c1ccc(Cn2c(SCc3ccc(F)cc3)nc3cccnc32)cc1`, -5.12%.
On the same count and under the same terms, as for `CC(=O)c1ccc(NC(=O)CSc2c(C(C)C)cnc3c2c(=O)n(C)c(=O)n3C)cc1`, the figure is -11.9%; as for `Cc1c(-c2nsc(NC(=O)c3cccc(Cl)c3)n2)nnn1-c1ccccc1C(F)(F)F`, -23.3%.
Still for that read-out and setting: as for `COc1ccc(N2CCN(C(=O)C3CCCN(C(=O)c4cc5sccc5n4C)C3)CC2)cc1` (centres undefined), the figure is 37%; as for `CCOc1cc(C(=O)Nc2nnc3n2CCS3)cc(OCC)c1OCC`, 3.04%; as for `O=c1cc(-c2ccccc2)n2c(SCc3ccccc3)nnc2[nH]1`, 44%.
`COc1ccc(CCn2cc3c(c2-c2ccc(Br)cc2)c(=O)n(C)c(=O)n3C)cc1OC`: the “activity change, negative = displacement” value was 0.216%.
On the same count and under the same terms, as for `CC(=O)N1CCc2cc(S(=O)(=O)NC(Cc3ccccc3)C(=O)NCc3ccc(C)cc3)ccc21` (centres undefined), the figure is -6.46%; as for `Cc1cccc(N2CCN(c3ccc(C(=O)O)cc3NC(=O)c3ccccc3F)CC2C)c1` (centres undefined), -15.5%.
The same measure, in the same setting: as for `COc1ccc(-n2ccn(CC(=O)Nc3ccc(C)c(C)c3)c(=O)c2=O)cc1OC`, the figure is -4.83%; as for `COc1ccc(OCC(=O)Nc2cccc(C(=O)OCc3cc(=O)n4nc(C)sc4n3)c2)cc1`, 52.4%.
For `Cc1cccc(N2CCN(C3=C(c4ccccc4)C(=O)c4ccccc43)CC2)c1C`, the “activity change, negative = displacement” value was 6.14%.
The same measure, in the same setting: as for `CCc1ccccc1OCCSc1nc(-c2cccs2)nc2cc(=O)[nH]n12`, the figure is -9.64%; as for `COc1ccc(NC(=O)CCN2CCN(CCO)CC2)cc1`, -5.78%.
Same read-out and setting: to `COc1cc(NC(=O)c2cc3ccc4cccnc4c3[nH]2)cc(OC)c1OC` belongs -13.1%; to `Cc1cccc2nc(-c3ccc(Cl)s3)c(Nc3ccc4c(c3)OCCO4)n12`, 58.8%.
